Screening results deposited in PubChem by National Center for Advancing Translational Sciences (NCATS).
Pf growth 48h – Primary qHTS for delayed death inhibitors of the malarial parasite plastid, 48 hour incubation. Potency, µM (top dose mostly 28.7 µM), hits mostly inhibitors. P. falciparum luciferase growth in erythrocytes, 48 h. AID 504832, 2011. hit rate 5.9% among 310,000
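Read-out is firefly luciferase luminescence from an integrated reporter in P. falciparum, so falling signal marks reduced parasite growth. Infected erythrocytes were at 2% hematocrit and 0.1% parasitemia (final) in Albumax-supplemented RPMI 1640.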
AMA1 RON2 block – qHTS for Inhibitors of AMA1-RON; Towards Development of Antimalarial Drug Lead: Primary Screen; Plasmodium falciparum AMA1 (3D7) - RON2 peptide interaction; AlphaScreen AMA1-biotinylated RON2 peptide binding; hit rate 0.2% among 360,000; Potency, µM (top dose mostly 58.2 µM), actives largely listed as inhibitors; note: nearly all actives have a fitted effect of over 45% in size
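AMA1 (3D7) with his tag at 25 nM final met compounds first, then biotinylated RON2 peptide at 25 nM; detection used donor plus acceptor beads, 10 µg/mL apiece, read by AlphaScreen after 30 min at room temperature.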
Pf growth 96h – Primary qHTS for delayed death inhibitors of the malarial parasite plastid, 96 hour incubation | P. falciparum luciferase reporter growth, 96 h | Potency, µM (titrated, usually from 28.7 µM), actives largely listed as inhibitors | hit rate 6.9% among 320,000 | AID 504834, 2011
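Readout is luminescence from an integrated firefly luciferase in P. falciparum. Red cells, 2% hematocrit and 0.05% parasitemia final, were cultured with compound through two parasite generations (96 hours) at 37 C, 5% CO2.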
HCV inh – qHTS Assay for Inhibitors of Hepatitis C Virus (HCV) | Huh7.5.1 HCVcc-Cre infection, luciferase reporter, 44 h | Potency, µM (highest dose often 41.8 µM), hits mostly inhibitors | hit rate 3.4% among 340,000
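Infectious HCVcc-Cre (~0.5 moi) was added to cells just after compound, with cells seeded 4 h earlier at 1,000 per well. Luciferase activity after 44 h culture reported infection; substrate was incubated 15 min at room temperature before reading.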
Large screens that a line does not name were inactive. Compounds with a hit are over-represented: about 11% of the library has one in this group of screens. Calls come from the whole dose curve; as a rule, active = well fitted curve in the direction sought with a large enough effect; inconclusive = small, poorly fitted or top-dose-only effect, or another doubt; inactive = no such curve, though single readings can be large; an effect the other way counts as inactive or inconclusive.

Cc1ccc(OCCC(=O)Nc2ccc(F)c(Cl)c2)cc1	Pf growth 96h 15µM
CC(C)OCCCNC(=O)Cn1nc(-c2ccccc2)ccc1=O	none
CC1(C)Cc2c(C#N)c(N3CCN(C(=O)c4ccccc4Cl)CC3)nc(-c3ccco3)c2CS1	Pf growth 48h inconclusive, AMA1 RON2 block inconclusive, Pf growth 96h 1.65µM, HCV inh inconclusive
COc1ccc(CN2CCOCCOCCN(Cc3ccc(OC)cc3)CCOCCOCC2)cc1	Pf growth 48h 13µM, Pf growth 96h inconclusive, HCV inh inconclusive
O=C(NCCCN1CCCC1=O)c1ccc2c(=O)n(-c3ccccc3F)c(=S)[nH]c2c1	Pf growth 96h inconclusive, HCV inh inconclusive
CCC(C)(C)NC(=S)Nc1ccccc1C	Pf growth 48h 10µM, Pf growth 96h inconclusive
Cc1nn(C)c(C)c1CN(C(=O)C1CCC(=O)N(C2CCCCCC2)C1)C(C)C (stereo unspecified)	Pf growth 48h inconclusive, Pf growth 96h 12µM
CCOC(=O)C1(Cc2ccccc2)CCN(Cc2cc(OC)c3c(c2)OCO3)CC1	Pf growth 48h inconclusive, AMA1 RON2 block inconclusive
CCCCOc1ccc(C(=O)Nc2ccc(CN3CCOCC3)cc2)cc1	Pf growth 48h inconclusive, Pf growth 96h inconclusive, HCV inh 10µM
CCCC(=O)Nc1ccc2nc(SCC(=O)N3CCCC3)sc2c1	Pf growth 48h inconclusive, HCV inh inconclusive
c1ccc(Nc2ccc(Nc3ccccc3)cc2)cc1	AMA1 RON2 block 16µM, Pf growth 96h inconclusive, HCV inh inconclusive
COc1cccc(/C=C2\SC(=O)N(CC(=O)NC3C=CS(=O)(=O)C3)C2=O)c1 (stereo unspecified)	Pf growth 48h inconclusive, Pf growth 96h 12µM
O=C(Nc1ccc(Cl)cc1)C1C2C=CC3(O2)C1C(=O)N(CCN1CCCCC1)C3C(=O)NC1CCCCC1 (stereo unspecified)	Pf growth 48h inconclusive, Pf growth 96h inconclusive, HCV inh inconclusive
CCOc1ccc(/C=N/NC(=S)NC2CC3CCC2C3)cc1 (stereo unspecified)	Pf growth 48h inconclusive, Pf growth 96h inconclusive, HCV inh inconclusive
O=C(Nc1nc2ccccc2n1CCOc1ccccc1)c1ccco1	Pf growth 48h 2.9µM, Pf growth 96h 2.9µM, HCV inh inconclusive
Cc1c(C)n2c(SCC(=O)N3CCOCC3)nnc2[nH]c1=O	Pf growth 48h inconclusive, Pf growth 96h inconclusive
C=CCOc1ccc(CNc2ccc(NC(=O)CC(C)C)cc2)cc1OC	Pf growth 96h inconclusive, HCV inh inconclusive
Nc1nsc2ccccc12	Pf growth 48h inconclusive, HCV inh 11µM
COc1ccccc1N(CC(O)COc1c(C)cc(C)cc1C)S(=O)(=O)c1ccccc1 (stereo unspecified)	Pf growth 48h 12µM, Pf growth 96h 13µM, HCV inh inconclusive
Cc1ccc2nc(NC(=O)C3CCN(S(=O)(=O)c4cccs4)CC3)sc2c1	Pf growth 48h inconclusive, HCV inh 13µM
N#Cc1cnc(SCC(=O)c2ccccc2)nc1N	Pf growth 48h 10µM (no result: Pf growth 96h)
CCCOc1ccc(C(=O)Nc2ccc(CN3CCOCC3)cc2)cc1	Pf growth 96h inconclusive, HCV inh inconclusive
CCc1cc(=O)oc2cc(OCC(=O)NCCCN3CCCC3=O)c(Cl)cc12	Pf growth 48h inconclusive, Pf growth 96h 12µM
Cc1onc(-c2ccccc2)c1-c1nnc(CN2CCN(S(=O)(=O)c3ccccc3)CC2)o1	Pf growth 48h inconclusive, Pf growth 96h inconclusive, HCV inh inconclusive
O=C(c1cccc(C(F)(F)F)c1)C1CCCN(Cc2cccn2-c2ccccn2)C1 (stereo unspecified)	Pf growth 48h inconclusive, HCV inh inconclusive
O=C1/C(=N\S(=O)(=O)c2cccs2)C([n+]2ccc(CCCc3ccccc3)cc2)=C([O-])c2ccccc21	Pf growth 48h 0.37µM, Pf growth 96h 1.04µM, HCV inh inconclusive
CC(=O)Nc1cccc(C(=O)NC2CCCc3c2cnn3-c2cc(C)cc(C)c2)c1 (stereo unspecified)	Pf growth 96h inconclusive
COc1cccc(NC(=S)N(CCN(C)C)C(C)c2ccco2)c1 (stereo unspecified)	Pf growth 96h inconclusive, HCV inh inconclusive
O=C(NC12CC3CC(CC(C3)C1)C2)c1ccc([N+](=O)[O-])cc1	none
CCCOP(=O)(c1ccc(N(C)C)cc1)C(O)c1ccc(N(C)C)cc1 (stereo unspecified)	none
COc1ccc(S(=O)(=O)NCC(=O)N(CC(=O)NCC2CCCO2)Cc2ccccc2)cc1 (stereo unspecified)	Pf growth 48h inconclusive
COc1ccc(C(=O)Nc2cccc(-c3cc4ccccc4oc3=O)c2)cc1[N+](=O)[O-]	Pf growth 48h 13µM, HCV inh inconclusive
CCOc1ccc2[nH]cc(C(=O)NCc3ccc(F)cc3)c(=O)c2c1	Pf growth 48h inconclusive, HCV inh inconclusive
CCOC(=O)N/N=C/c1cc(OC)c(O)c(OC)c1	none
COc1ccc(N(C(=O)c2snc(C(N)=O)c2N)C(C(=O)NC2CCCCC2)c2ccc(F)cc2)c(OC)c1 (stereo unspecified)	Pf growth 48h inconclusive
O=C(CSc1n[nH]c(=O)n1Cc1ccccc1)Nc1ccc(F)c(F)c1F	HCV inh inconclusive
Cc1nc2ccc(NC(=O)c3cccs3)cc2c(=O)n1Cc1ccc(Cl)cc1	Pf growth 48h inconclusive, Pf growth 96h 3.29µM, HCV inh inconclusive
O=C(CSCc1ccc(Cl)cc1)NCc1ccccn1	none
CC(=O)N1CCN(c2nc(-c3ccco3)c3c(c2C#N)CC(C)(C)SC3)CC1	Pf growth 48h inconclusive, Pf growth 96h inconclusive, HCV inh 12.6µM
Cc1ccc(OCCn2c(NC(=O)c3ccco3)nc3ccccc32)cc1	Pf growth 48h 2.9µM, Pf growth 96h inconclusive
COc1ccc2nc(NC(=O)CNS(=O)(=O)c3cccs3)sc2c1	none (no result: Pf growth 48h)
Cc1c(C(=O)N/N=C/c2ccc(N(C)C)cc2)[nH]c2ccc(Cl)cc12	Pf growth 96h 1.85µM, HCV inh inconclusive
CCN(CC)CCOc1ccc2c(c1)C(=NO)c1cc(OCCN(CC)CC)ccc1-2	Pf growth 48h 6.57µM, Pf growth 96h 1.85µM, HCV inh 10µM
Cc1ccc(C(=O)NC(=S)/C=C2\N(C)c3ccccc3C2(C)C)cc1	AMA1 RON2 block inconclusive, Pf growth 96h inconclusive, HCV inh 11.2µM
Cc1ccc(Cn2nnnc2CN2CCC(O)(c3ccc(F)cc3)CC2)cc1	Pf growth 48h 13.1µM
Cc1ccc2nc(NC(=O)C3CCN(S(=O)(=O)c4cnc[nH]4)CC3)sc2c1	Pf growth 96h 12µM
Cc1ccc(N=C2C(=O)Nc3c(C)cccc32)cc1	Pf growth 96h 10µM
COc1ccc(C2C(C(C)=O)=C(C)N=c3s/c(=C\c4ccco4)c(=O)n32)c(OC)c1 (stereo unspecified)	Pf growth 48h inconclusive, AMA1 RON2 block inconclusive
CCOC(=O)C1=C(C)N=c2s/c(=C/c3ccc(OCC(=O)O)cc3)c(=O)n2C1c1ccc(OC)cc1OC (stereo unspecified)	Pf growth 48h 0.47µM, Pf growth 96h 1.2µM
Cc1onc(-c2ccccc2Cl)c1C(=O)N1CCCc2ccccc21	Pf growth 96h inconclusive, HCV inh inconclusive
COc1ccc(-n2nc(C(=O)NCC(=O)N3CCCC3)c3ccccc3c2=O)cc1	Pf growth 96h inconclusive
CCOC(=O)c1cc(C#N)c(SC(C)C(=O)NC2CCCCC2)nc1C (stereo unspecified)	none
COc1ccc(C(=O)N/N=C/c2ccc3cccc(OCc4ccccc4)c3n2)cc1	Pf growth 48h inconclusive, HCV inh 8.9µM
Cc1ccc(NC(=O)CSc2ncc3ccccn23)cc1C	none
Cc1occc1C(=O)NNC1=CC(=O)CC(C)(C)C1	Pf growth 96h inconclusive
Cc1ccccc1OCC(=O)NNC(=O)CSc1nc(N)cc(N)n1	Pf growth 96h 8.3µM
Cc1nn(-c2cc(N3CCCCC3)ccc2[N+](=O)[O-])c(=O)c2ccccc12	Pf growth 48h inconclusive, HCV inh inconclusive
Cc1cc(NC(=O)COC(=O)CCS(=O)(=O)c2cc(Cl)ccc2Cl)no1	none
